Where “and” joins values, the source holds several entries; their conditions need not be identical. Identical values can stand only once. The whole screen tested about 220,000 compounds, of which about 16,000 (7.3%) were called active. Not shown: some 25% with an inconclusive outcome. What follows is part of a selection rich in actives, with near analogues and random picks from the rest. Values without a mark were called inactive. The call rests on the fitted dose curve; in most records, active means well fitted inhibition curve with a large enough effect (not every such curve was filed as active); inconclusive means small, poorly fitted or top-dose-only effect, or another doubt; inactive means no such curve, though single readings can be large or run the other way.
target: Aldehyde dehydrogenase 1A1 (Homo sapiens) (UniProt P00352); test: qHTS Assay for Inhibitors of Aldehyde Dehydrogenase 1 (ALDH1A1); conditions: Purified ALDH1A1, NADH fluorescence, propionaldehyde substrate; series mostly up to 75.3 µM; activity, negative = inhibition: at the top concentration;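 on activity, negative = inhibition: plate controls were no enzyme wells and a reference inhibitor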
Potency means the concentration at half of the fitted maximal effect.

Sequence of Aldehyde dehydrogenase 1A1 (Homo sapiens) (P00352 whole entry, looked up): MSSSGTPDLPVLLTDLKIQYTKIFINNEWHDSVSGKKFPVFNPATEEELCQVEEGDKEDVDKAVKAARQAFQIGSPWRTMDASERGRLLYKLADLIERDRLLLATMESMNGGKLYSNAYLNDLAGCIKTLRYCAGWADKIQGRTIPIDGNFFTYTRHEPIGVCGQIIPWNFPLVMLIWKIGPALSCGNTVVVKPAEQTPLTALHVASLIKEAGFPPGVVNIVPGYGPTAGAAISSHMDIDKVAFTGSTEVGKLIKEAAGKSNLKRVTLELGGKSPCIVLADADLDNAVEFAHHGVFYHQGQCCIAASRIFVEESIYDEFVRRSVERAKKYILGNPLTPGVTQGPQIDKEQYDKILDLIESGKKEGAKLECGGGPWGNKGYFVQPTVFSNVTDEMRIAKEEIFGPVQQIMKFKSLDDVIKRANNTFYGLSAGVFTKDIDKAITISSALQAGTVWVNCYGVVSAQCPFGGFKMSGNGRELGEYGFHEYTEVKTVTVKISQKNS

SMILES | activity, negative = inhibition | Potency
O=C(NCCCNc1ccc([N+](=O)[O-])cc1Cl)c1ccccc1F | – | 15.8 µM (active)
C=CCNC(=S)NNC(=O)c1cc(Cl)ccc1OC | 8.59% | –
Cn1c(-c2ccc(F)cc2)cnc1SCC(=O)NNC(=O)Cc1ccccc1 | 0.789% | –
O=C1c2ccccc2C(Nc2ccc3c(c2)OCCO3)N1Cc1ccco1 (stereo not drawn) | – | 7.08 µM (active)
CCc1ccccc1NC(=O)CSc1nnc(-c2ccncc2)o1 | -0.724% | –
CSc1ncccc1C(=O)NC1CCCCCC1 | -8.2% | –
O=C(CC(O)(C(F)(F)F)C(F)(F)F)Nc1ccc(Cl)c(Cl)c1 | -4.42% | –
C=CC(=O)c1ccc2ccccc2c1 | – | 11.2 nM (active) and 100 nM (active)
CCOC(=O)c1c(/N=C/C2C(=O)CC(C)(C)CC2=O)sc(C)c1C | – | 2.24 µM (active)
O=C(Cc1c[nH]c2ccccc12)OCCOC(=O)Cc1c[nH]c2ccccc12 | – | 17.8 µM (active)
COc1ccc(CCNC(=O)c2cc3sccc3n2C)cc1OC | -13.6% | –
CN(Cc1cccs1)C(=O)Cc1c[nH]c2ccccc12 | 3.39% | –
CN(C)S(=O)(=O)c1cccc(C(=O)Nc2cccnc2)c1 | -7.62% | –
COc1ccccc1OCC(=O)OCn1c(SC)nnc(C)c1=O | -9.76% | –
CCOC(=O)c1c(NC(=O)/C=C/c2ccco2)sc(C)c1C | -9.12% | –
NC(=O)c1ccsc1NC(=O)c1ccco1 | – | 25.1 µM (active)
CC1(C)OC(=O)C(=CNC(CO)C(=O)O)C(=O)O1 (stereo not drawn) | 6.92% | –
CCc1nc2sc(C(=O)O)c(N)c2c2c1CCCC2 | 5.87% | –
Cc1cc(NC(=O)CSc2nc3cc(Cl)ccc3c(=O)n2Cc2ccco2)no1 | -5% | –
C[C@H](NC(=O)c1ccccc1Cl)C(=O)OCCOc1cccc(Cl)c1 | 4.04% | –
O=C(NCC1COc2ccccc2O1)C1(c2ccccc2)CCCC1 (stereo not drawn) | -5.04% | –
COc1ccc2c(c1)O[C@@H](c1ccc3c(c1)OCO3)[C@H](OC(=O)NCCc1ccc(OC)c(OC)c1)C2=O | -7.29% | –

SMILES | activity, negative = inhibition | Potency
CC(C)(C)N(Cc1ccccc1)C(=O)COC(=O)CCc1c[nH]c2ccccc12 | -11.5% | –
COc1ccccc1N(C)S(=O)(=O)c1ccc(Cl)c(C(=O)N2CCC(C(N)=O)CC2)c1 | 3.35% | –
CCC1C/C(=C/c2cccs2)C(=O)/C(=C/c2cccs2)C1 (stereo not drawn) | -1.08% | –
CC1(CCC(=O)OC2CCCCC2)OCCO1 | -6.23% [at 13.5 µM] | –
CC1(C)Cc2cccc(OCC(=O)Nc3nccs3)c2O1 | -3.74% | –
O=C(N/N=C/c1ccccn1)c1ccc(S(=O)(=O)N2CCCCCC2)cc1 | -7.41% | –
Cc1ccc2nc(-c3ccncc3)cc(C(=O)Nc3ccc4c(c3)OCCO4)c2c1 | -5.9% | –
Cc1ccc(NC(=O)c2csc3c2CCCC3)cc1 | – | 20 µM (active)
CC(=O)c1ccc(N2CCN(S(=O)(=O)c3c(C)[nH]c(=O)[nH]c3=O)CC2)cc1 | 15.3% | –
Cc1ccc(C(=O)NN(CCC#N)C2=NS(=O)(=O)c3ccccc32)cc1 | 11.8% | –
COc1ccc(NC(=O)/C(Cl)=C(/Cl)S(=O)Cc2ccc(C)cc2)cn1 (stereo not drawn) | – | 5.01 µM (active)
NC(=O)Cc1ccc2sc(-c3ccccc3)nc2c1 | 9.05% | –
O=C(Cn1c(N2CCN(C/C=C/c3ccccc3)CC2)nc2ccccc21)c1ccccc1 | 3.06% | –
COc1ccc(CCc2nnc(CCC(=O)NCc3cnn(-c4ccccc4C)c3)o2)cc1 | -13.3% | –
CCOC(=O)CN/C=C(\C#N)c1ccc(F)cc1 | -3.19% | –
CC(OC(=O)CCc1nc(=O)c2ccccc2n1C)C(=O)NCc1ccc2c(c1)OCO2 (stereo not drawn) | 6.11% | –
CCCCNc1nc2c(c(=O)[nH]c(=O)n2C)n1CCOc1ccccc1 | 6.54% | –
COc1ccc(Cl)cc1NC(=O)NC(C)C(C)(C)C (stereo not drawn) | 10.4% | –
Cc1noc(C)c1S(=O)(=O)Nc1ccc(C(=O)N2CCN(c3ccc(F)cc3)CC2)cc1 | 20.4% | –
O=C(O)c1ccc(Cl)c(S(=O)(=O)Nc2ccccc2Cl)c1 | 0.312% | –
Cc1cccc(C(=O)Nc2ccc3c(c2)C(=O)N(CC(C)C)C3=O)c1 | – | 2.82 µM (active)
COc1ccc(NC(=O)N2CCC(Cc3ccccc3)CC2)cc1 | -13.4% | –

SMILES | activity, negative = inhibition | Potency
CN(Cc1cccc2ncccc12)C(=O)CC1C(=O)NCCN1Cc1ccc(F)cc1 (stereo not drawn) | -10% | –
O=C(O)COc1c(Cl)cc(Cl)c2cccnc12 | -8.71% [at 13.5 µM] | –
CCn1c(O)c(N=NC(=O)c2cccc(S(=O)(=O)N3CCCCC3)c2)c2ccccc21 | -4.06% | –
CCOC(=O)Nc1ccccc1N1C(=O)c2ccccc2C1=O | 10.7% | –
O=c1c2ccccc2nnn1CSc1nnnn1-c1ccccc1 | -10.9% | –
CCCOC1CCCN(Cc2cn(C)nc2-c2ccccc2F)C1 (stereo not drawn) | -2.39% | –
O=C(C1=C[C@H](c2coc3ccccc3c2=O)C[C@H](OCc2ccc(CO)cc2)O1)N1CCOCC1 | -3.13% | –
COc1ccccc1OCCC(=O)OCC(=O)NCc1ccccc1 | -5.5% | –
Cn1nnc(NC(=O)CSc2ncn[nH]2)n1 | 3.76% | –
Cc1ccc(C(=O)c2c(NC(=O)c3ccccc3)sc(C)c2C)cc1 | – | 25.1 µM (active)
C=CCn1c(CCc2ccc(OC(C)C)cc2)n[nH]c1=S | -5.12% | –
Cc1ccc(S(=O)(=O)N(C)C)cc1NC(=O)COC(=O)C1COc2ccccc2O1 (stereo not drawn) | -0.617% | –
COc1ccc(Cc2nnc(NC(=O)c3cc(OC)c(OC)c(OC)c3)s2)cc1OC | -5.76% | –
Cc1ccc2nc(-c3ccncc3)cc(C(=O)Nc3ccc(OC(F)F)cc3)c2c1 | 7.41% | –
CCn1cc(C(=O)NCC2CCCO2)c(=O)c2cc(S(=O)(=O)N3CCCCC3)ccc21 (stereo not drawn) | – | 15.8 µM (active)
Cc1nn(CC(=O)N/N=C/c2ccc(F)cc2)c(C)c1[N+](=O)[O-] | 8.02% | –
Cc1ccc(C(=O)NC(=S)Nc2ccccc2C)cc1 | -1.81% | –
O=C(CSc1nc2[nH]ncc2c(=O)n1-c1ccccc1)N1CCCc2ccccc21 | -9.05% | –
COC(=O)c1ccc(NC(=S)Nc2cccc(C)n2)cc1 | -15% | –
CCOC(=O)c1c(NC(=O)c2ccc(N3CCOCC3)c([N+](=O)[O-])c2)sc(C)c1C | -13.7% | –
Cn1nc(C(F)(F)F)cc1-c1ccc(/C=C(\C#N)C(=O)c2cccc(C(F)(F)F)c2)s1 | 0.518% | –
COc1ccc(SCc2noc(C(=O)NCC3CCCO3)c2C(=O)O)cc1 (stereo not drawn) | 1.65% | –

SMILES | activity, negative = inhibition | Potency
CCCN(CC(=O)Nc1ccccc1C)C(=O)c1cc(=O)[nH]c2ccccc12 | -3.3% | –
O=C(c1cccc(S(=O)(=O)N2CCOCC2)c1)N1CCOCC1 | -5.52% | –
CCOc1ccc2c(c1)cc(CN(C(=O)CC)C1CCCCC1)c1nnnn12 | – | 31.6 µM (active)
Cc1ccc(CN2CCN(Cc3ccccc3-c3ccco3)CC2CCO)o1 (stereo not drawn) | 8.18% | –
CC1CCN(CCC(=O)Nc2ccccc2)CC1 | 5.39% | –
Cc1ccc2[nH]c3c(c2c1)CN(C(=O)CN1CCN(c2ccccc2)CC1)CC3 | – | 17.8 µM (active)
O=C(c1cccc(F)c1)N1CCC2(CC1)CCN(c1ccccc1)CC2 | -3.17% | –
Cc1ccc(S(=O)(=O)NC(=O)N2CCCN(Cc3ccc(F)cc3)CC2)cc1 | 8.46% | –
COc1ccc(OC)c(S(=O)(=O)Nc2cccc(-c3ccc4nncn4n3)c2)c1 | 0.157% | –
COc1ccc(/C=C/C2=CC(C)(C)NC(=S)N2)c(OC)c1 | – | 0.708 µM (active)
Cc1ccc(SCC(=O)c2sc(-c3ccccc3)nc2C)cc1 | -4.02% | –
O=C(CSc1ccccc1)Nc1ccc(C(=O)Nc2cccc(O)c2)cc1 | -9.58% | –
COC(=O)CC1=NN(c2nc(C)cc(C)n2)C(=O)C1 | 2.76% | –
O=C(Nc1ccccc1)c1nnsc1S(=O)(=O)c1ccc(Cl)cc1 | – | 2.24 µM (active)
Cc1ccc(C(CC(=O)O)Nc2nc(N3CCCCC3)nc(N3CCCCC3)n2)cc1 (stereo not drawn) | – | 25.1 µM (active)
S=c1[nH]nc(-c2cccnc2)n1/N=C/C(Cl)=C\c1ccccc1 | 2.03% | –
CCOC(=O)C1CCN(C(=O)Nc2ccc(Cl)cc2)CC1 | 8.47% | –
CC(C)(C)n1cnnc1Sc1ccc([N+](=O)[O-])cn1 | -1.38% | –
O=C(COc1ccc(NC(=O)c2ccccc2[N+](=O)[O-])cc1)c1ccc(F)cc1 | 9.17% | –
O=c1c(Cl)c(NC2CC2)cnn1-c1ccccc1 | 3.08% | –
COc1cc(C(=O)Nc2cc(C(F)(F)F)ccc2-n2cncn2)cc(OC)c1OC | -11.5% | –
NS(=O)(=O)c1ccc(NC(=O)COC(=O)c2ccco2)cc1 | 1.15% | –

SMILES | activity, negative = inhibition | Potency
Cc1ccc(C)c(CSc2nc(-c3ccco3)nc3c2c(=O)n(C)c(=O)n3C)c1 | 2% | –
CC(C)OC(=O)CN1C(=O)c2ccccc2C1=O | 8.21% | –
COc1ccc(CC(=O)N[C@@H](CCSC)c2nc3ccccc3[nH]2)cc1 | – | 8.91 µM (active)
COCCn1c(C)cc(C(=O)CSc2ncnc3sc4c(c23)CCC4)c1C | -6.4% | –
CSc1ccc(/C=N/N2CCN(Cc3ccccc3Cl)CC2)cc1 | 3.55% | –
COc1cc(C(=S)N2CCOCC2)cc(OC)c1OC(=O)c1cc([N+](=O)[O-])c(C)c([N+](=O)[O-])c1 | -15.4% | –
COc1ccc(/C(C)=N/NC(=O)CCC(=O)Nc2ccc(Cl)cc2Cl)c(OC)c1 | 3.05% | –
CC1=CC(C)(C)NC(=S)N1c1ccccc1 | 4% | –
Cc1ccc(SCC(=O)NC(=O)NCc2ccco2)c(C)c1 | – | 22.4 µM (active)
CCOc1ccc(CCN2C(=O)c3cccnc3C2=O)cc1OCC | 4.81% | –
O=S(=O)(NCC1CCCO1)c1cnc(Cl)c(Cl)c1 (stereo not drawn) | – | 3.55 µM (active)
Cc1ccc(S(=O)(=O)NCC(C)NS(C)(=O)=O)cc1 (stereo not drawn) | – | 14.1 µM (active)
CCOc1c(OC)cc(C2C(C#N)=C(N)Oc3n[nH]c(-c4ccncc4)c32)cc1OC (stereo not drawn) | 1.31% | –
Cc1ccccc1CS(=O)(=O)CC1(O)CCN(C(=O)c2cccc(C(F)(F)F)c2)CC1 | 8.45% | –
Cc1ccc(-c2nc(C)sc2CC(=O)OCC(=O)Nc2c(F)cccc2F)cc1 | 2.5% | –
COc1ccccc1NC(=O)C1=C(C)NC2=C(C(=O)CCC2)C1c1ccc(C)o1 (stereo not drawn) | -13.5% | –
CNC(=O)c1[nH]cnc1C(=O)N[C@@H](CC(C)C)C(=O)OCc1ccccc1 | 4.76% | –
CCN(CC)CC1(O)CCN(C(=O)c2ccc(Cl)c(Cl)c2)CC1 | -1.58% | –
Cc1cc(C)c2cc(CN(Cc3cccs3)Cc3nnnn3CC3CCCO3)c(=O)[nH]c2c1 (stereo not drawn) | – | 11.2 µM (active)
CCC1CCCCN1C(=O)CSc1nc(C)cc(C)n1 (stereo not drawn) | -4.6% | –
